# Assay outcomes from PubChem.
# A selection: hits, their analogues and other compounds. The true share with any hit is near 1.2%.
# pCIP destab: lowers stability of the mouse p/CIP coactivator protein. Q05BA5. F442A p/CIP-EGFP cells, EGFP fluorescence, 16 h. decrease of EGFP signal, % at 10 µM. 290,000 tested, 0.01% active. AID 1984;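 active = EGFP signal decrease of at least 30% at 10 µM or well 3 SD below plate mean, unless failing retest; inactive = the rest, including hits failing retest or dose response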
# VLA-4 inh: inhibition in a human VLA-4 binding assay. P13612. VLA-4 expressing cells, ligand binding flow cytometry. inhibition, % (about 7 µM as worked out from the volumes in the protocol). 330,000 tested, 0.2% active; in the data active = inhibition above about 50%
# GPR7 antag: human neuropeptides B/W receptor 1 antagonism; P48145; GPR7-expressing cells, fluorescence antagonist assay; inhibition, % at 4.4 µM; 290,000 tested, 1.1% active; in the data active = inhibition above about 16%, passing the limit was not always enough;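 also: cells stimulated with the agonist NPW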
# GASC-1 inh: human JMJD2C demethylase inhibition; Q9H3R0; GST-JMJD2C(1-420) H3K9me3 demethylation, DELFIA europium; inhibition, % at 2.35 µM; 330,000 tested, 0.069% active;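 active = more than half of a compound's replicate wells show inhibition beyond 50%, single wells judged on their own value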;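 also: signal counts dimethyl H3K9 product captured on neutravidin plate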
# Target sequence (Q9H3R0 1-420 limits assumed): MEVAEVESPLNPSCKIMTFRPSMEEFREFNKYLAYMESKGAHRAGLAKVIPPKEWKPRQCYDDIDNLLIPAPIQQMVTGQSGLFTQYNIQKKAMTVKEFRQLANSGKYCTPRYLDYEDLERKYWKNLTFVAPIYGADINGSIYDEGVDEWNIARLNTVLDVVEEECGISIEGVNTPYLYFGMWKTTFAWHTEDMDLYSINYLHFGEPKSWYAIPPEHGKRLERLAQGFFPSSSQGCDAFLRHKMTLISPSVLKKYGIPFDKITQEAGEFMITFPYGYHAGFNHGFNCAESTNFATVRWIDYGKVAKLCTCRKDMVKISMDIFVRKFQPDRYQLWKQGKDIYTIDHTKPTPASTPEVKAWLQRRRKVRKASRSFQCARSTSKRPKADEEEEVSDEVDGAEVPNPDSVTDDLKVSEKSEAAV
# VLA-4 allo CP: confirmation of allosteric modulators of human VLA-4 integrin; shares compounds with VLA-4 inh; U937 cells, HUTS-21 LIBS mAb binding, flow cytometry; LDV ligand present at threefold Kd; inhibition, % at 6.7 µM; 1,300 tested, 2% active; in the data active = inhibition above about 40%
# Hits are given with their value; - = inactive; ? = inconclusive; . = no result given.
SMILES,pCIP destab,VLA-4 inh,GPR7 antag,GASC-1 inh,VLA-4 allo CP
COc1ccc(C(=O)c2c3ccccc3[n+]([O-])n2CCC(N)=O)cc1,.,55,.,-,-
COc1ccc(CCNC(=O)c2ccc3nc(N4CCCCC4)sc3c2)cc1OC,-,-,-,-,-
O=[N+]([O-])c1ccc(Nc2ccc(F)cc2)nc1,-,-,-,-,.
Cc1ccc(S(=O)(=O)Nc2ncccn2)cc1,-,-,-,-,-
CCOC(=O)c1nn(-c2ccc(F)cc2)c(=O)c(C#N)c1C,-,-,-,-,.
COc1ccc(CNC(=O)CN(C)S(=O)(=O)c2ccccc2)cc1,-,52.3,-,-,-
CCOc1ccc2c(c1)C(C)=CC(C)(C)N2S(=O)(=O)c1ccc(NC(C)=O)cc1,-,-,-,-,.
O=C(/C=C/c1ccccc1F)c1cccc([N+](=O)[O-])c1,-,-,-,-,.
CC(=O)Nc1ccc(N2C(=O)CC(N3CC(C)OC(C)C3)C2=O)cc1 (stereo not drawn),-,-,-,-,-
Cc1ccc(S(=O)(=O)Nc2ccc(=O)n(Cc3ccc(Cl)c(Cl)c3)c2)cc1,-,-,-,-,.
O=C(COc1ccccc1Cl)Nc1ccc2c(c1)C(=O)NC2=O,-,-,-,-,.
CC(=O)c1ccccc1NS(=O)(=O)c1ccc2c(c1)CC(=O)N2,.,-,.,-,-
COc1ccccc1-n1cnnc1SCc1csc(-c2ccccc2)n1,-,95,-,-,-
COC(=O)c1cc(C(=O)OCC(=O)NC(=O)c2ccccc2)cc([N+](=O)[O-])c1,.,-,.,-,.
O=C(CCn1c(=O)oc2ccccc21)Nc1ccc(N2CCOCC2)cc1,-,-,-,-,.
CC(C)(C)NC(=O)Cn1c(=O)oc2ccc(Cl)cc21,-,54.7,-,-,-
COc1ccc(-c2nnc(Nc3ccc(CC(N)=O)cc3)c3ccccc23)cc1,-,-,-,-,.
CCN(Cc1ccncc1)Cc1cn[nH]c1-c1ccc(OC)cc1F,-,-,-,-,.
CCOC(=O)c1c(C)[nH]c(C(=O)COC(=O)CSC)c1C,-,91,-,-,-
CCS(=O)(=O)N1CCCC(C(=O)NCCc2ccccc2)C1 (stereo not drawn),-,-,-,-,.
CCN(CC)S(=O)(=O)c1ccc(OCC(=O)NC(=O)Cc2ccccc2)c([N+](=O)[O-])c1,.,-,.,-,.
CCOc1ccc(N2CC(C(=O)Nc3ccccn3)CC2=O)cc1 (stereo not drawn),-,-,-,-,.
N#Cc1ccc(COC(=O)CC(NC(N)=O)c2ccc(Cl)cc2)cc1 (stereo not drawn),-,-,-,-,.
COc1ccc(NC(=O)CN(C)CC(=O)N(C)C2(C#N)CCC(C)CC2)cc1 (stereo not drawn),.,-,.,-,.
FC(F)Oc1ccc(NC(=S)NCc2ccccc2)cc1,-,-,-,-,.
SMILES,pCIP destab,VLA-4 inh,GPR7 antag,GASC-1 inh,VLA-4 allo CP
CC1CCC2C(=O)N(c3ccc(C(=O)Oc4cccc5cccnc45)cc3)C(=O)C2C1 (stereo not drawn),-,-,-,-,.
COc1ccc(OC)c(S(=O)(=O)NC(N)=NCCc2ccccc2OC)c1,-,-,-,-,.
CN=c1scc(-c2ccc([N+](=O)[O-])cc2)n1/N=C/c1ccco1,-,-,-,-,.
COc1ccc(S(=O)(=O)Nc2ncccn2)cc1,-,-,-,-,-
COc1ccccc1C(=O)N/C(=C\c1cn(C)c2ccccc12)C(=O)NCCCN1CCOCC1,-,-,-,-,.
CCOc1ccc(N(CC(=O)Nc2ccc(C)c(C)c2)S(=O)(=O)c2c(C)[nH]c(=O)[nH]c2=O)cc1,-,-,-,-,-
CCC1=C(OC(=O)N(CC)CC)N2C(=O)OC(=NCC3CC3)[C@]2(C)[C@H]2C1=CC[C@H]1C(=O)N(CC)C(=O)[C@H]12,-,.,.,?,.
Cc1cc(O)c(NC(=O)c2cc([N+](=O)[O-])ccc2Cl)cc1C,-,51,-,-,-
O=C(Nc1ccccn1)C1CCN(C(=O)c2ccc(F)cc2)CC1,.,-,.,-,-
CCOc1ccccc1NC(=O)Cn1c(=O)oc2cc(Cl)ccc21,-,-,-,-,-
O=C(c1cc(-c2ccncc2)nc2ccccc12)N1CCN(c2ncccn2)CC1,.,-,.,-,-
CCCn1nnnc1NC(=O)c1cc(Cl)ccc1Cl,-,-,-,-,.
O=C(c1ccco1)N1CCN(C(=O)c2cc(-c3ccccn3)nc3ccccc23)CC1,-,-,-,-,-
CCOC(=O)CSc1nnc(CNC(=O)c2ccc(S(=O)(=O)N3CCOCC3)cc2)n1C,-,-,-,-,-
COc1ccc(C(=O)N[C@H](C(=O)NC2CCCCC2)C(C)C)cc1,.,-,.,-,.
CCc1ccc(C(C)NC(=S)NC2CCCCC2)cc1 (stereo not drawn),-,-,-,-,.
Clc1ccc2c(NCc3cccs3)ncnc2c1,-,-,-,-,.
COc1ccc(NS(=O)(=O)c2cccc(C(=O)O)c2)cc1S(=O)(=O)N1CCCCC1,.,-,.,-,.
O=C(NCc1cccc(F)c1)c1ccc2nc(N3CCOCC3)sc2c1,-,-,-,-,-
CCOC(=O)C1(Cc2ccc(OC)cc2)CCN(C(=O)c2sc(C)nc2C)CC1,-,-,-,-,.
O=S(=O)(Nc1ncccn1)c1ccc(F)cc1,-,-,-,-,-
COc1ccc(Cl)cc1NC(=O)NCC1CCN(Cc2cc(C)ccc2C)CC1,-,-,-,-,.
Cc1ccc(NC(=O)CSc2ccc(Br)cc2)cc1S(=O)(=O)N1CCOCC1,.,-,.,-,.
COC(=O)C(Cc1cnc[nH]1)NC(=O)C1CCC(=O)N1 (stereo not drawn),-,58,-,-,-
CCOc1ccc(NC(=O)Cn2c(=O)oc3cc(Cl)ccc32)cc1,-,-,-,-,-
SMILES,pCIP destab,VLA-4 inh,GPR7 antag,GASC-1 inh,VLA-4 allo CP
O=S(=O)(Nc1ncccn1)c1ccc(Cl)cc1,-,-,-,-,-
COc1ccc(OC)c(/C=N/c2c(-c3ccc(O)c(OC)c3)nc3ccccn23)c1,-,50.6,-,-,-
O=C(/C=C/c1ccccc1)C1=C(O)C(=O)N(CCO)C1c1cccc([N+](=O)[O-])c1 (stereo not drawn),-,-,-,-,.
CC(C)CC1NC(=O)N(CC(=O)N(C)C2CCCCC2)C1=O (stereo not drawn),.,-,.,-,.
CCCNCc1cc(Br)ccc1OCC(=O)NCCc1ccccc1,-,-,-,-,.
O=S(=O)(Nc1ncccn1)c1ccccc1,-,-,-,-,-
O=C(O)CCN1C(=O)c2ccccc2Sc2ncccc21,-,-,-,-,-
COC(=O)[C@@]12OC[C@]34[C@H]([C@@H](O)[C@@H]1O)[C@@]1(C)C(=O)C(O[C@@H]5OC(CO)[C@@H](O)[C@@H](O)[C@@H]5O)=C[C@@H](C)[C@@H]1C[C@H]3OC(=O)[C@H](OC(=O)/C=C(\C)C(C)(C)OC(C)=O)[C@@H]24 (stereo partly drawn),.,-,.,-,.
O=C(N/N=C\c1cccnc1)c1cc(-c2ccc(Cl)s2)[nH]n1,-,55,-,?,-
CCn1c(O)c(/C=C2\C=Nc3ccccc32)sc1=O,-,-,-,-,-
CCC1=NN(C(=O)Cc2ccc(OC)c(OC)c2)C(O)(C(F)(F)F)C1 (stereo not drawn),-,-,-,-,.
Cc1ccc(C2(CCNC(C)c3cccs3)CCOC(C(C)C)C2)cc1 (stereo not drawn),-,.,-,-,.
Cc1cc(Cl)ccc1OCC(=O)OCC(=O)Nc1ccc(F)c([N+](=O)[O-])c1,-,-,-,-,.
O=C(Nc1cccc(Cl)c1)OCc1cnc(Cl)s1,-,-,-,-,-
